# Measured values as given in publication PMC4336329 (PLoS ONE, 2015).
# Hit rate of the full screen: of about 310,000 compounds, about 14,000 (4.5%) showed an effect of 50% or more. The effect is printed as a negative number. For the sample, strong results were picked, then their nearest neighbours and some compounds at random.
# Biological target: human ether-à-go-go-related gene (hERG) potassium channel (human, UniProt Q12809)
# Experiment: primary screen, population patch clamp on CHO cells stably expressing hERG; higher = less effect of the substance
# 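Also: peak tail current of the secondary pulse compared with the same well before compound.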
# Chain of human ether-à-go-go-related gene (hERG) potassium channel (Q12809 whole entry, looked up): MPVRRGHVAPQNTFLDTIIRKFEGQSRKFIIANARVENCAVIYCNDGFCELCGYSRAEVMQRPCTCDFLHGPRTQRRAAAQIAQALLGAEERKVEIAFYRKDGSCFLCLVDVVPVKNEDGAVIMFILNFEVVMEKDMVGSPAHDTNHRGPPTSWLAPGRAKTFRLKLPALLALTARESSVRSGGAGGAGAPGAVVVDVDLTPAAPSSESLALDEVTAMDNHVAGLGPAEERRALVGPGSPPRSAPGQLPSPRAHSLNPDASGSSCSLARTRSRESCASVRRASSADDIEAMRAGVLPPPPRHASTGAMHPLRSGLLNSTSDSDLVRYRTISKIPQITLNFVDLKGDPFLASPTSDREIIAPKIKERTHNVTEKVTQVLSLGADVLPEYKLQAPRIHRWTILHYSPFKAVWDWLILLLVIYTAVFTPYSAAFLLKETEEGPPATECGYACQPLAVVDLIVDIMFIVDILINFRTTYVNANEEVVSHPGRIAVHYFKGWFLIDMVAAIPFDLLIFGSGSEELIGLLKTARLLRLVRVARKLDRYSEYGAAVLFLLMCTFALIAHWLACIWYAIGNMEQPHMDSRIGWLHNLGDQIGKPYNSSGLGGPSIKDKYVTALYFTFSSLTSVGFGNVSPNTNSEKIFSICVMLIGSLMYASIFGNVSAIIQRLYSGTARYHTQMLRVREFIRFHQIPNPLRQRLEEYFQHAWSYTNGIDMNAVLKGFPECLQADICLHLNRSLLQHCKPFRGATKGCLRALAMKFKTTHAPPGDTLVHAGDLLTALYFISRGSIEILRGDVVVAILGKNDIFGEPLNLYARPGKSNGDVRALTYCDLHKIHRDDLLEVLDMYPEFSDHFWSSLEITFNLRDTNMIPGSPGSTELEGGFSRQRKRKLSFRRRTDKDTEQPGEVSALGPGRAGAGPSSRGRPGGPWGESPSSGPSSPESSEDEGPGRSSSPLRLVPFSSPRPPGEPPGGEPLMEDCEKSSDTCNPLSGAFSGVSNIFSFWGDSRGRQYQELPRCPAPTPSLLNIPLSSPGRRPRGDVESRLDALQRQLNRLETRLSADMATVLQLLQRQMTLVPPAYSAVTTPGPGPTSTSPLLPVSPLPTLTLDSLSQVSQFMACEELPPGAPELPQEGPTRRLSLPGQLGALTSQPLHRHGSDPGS
row,Compound,"hERG current change (%, negative = inhibition) at 10uM [%]"
1,O=C(COc1ccc2c3c(c(=O)oc2c1)CCC3)Nc1ccc(CCO)cc1,21.2
2,CC1(C)Nc2ccccc2C(=O)N1c1ccccc1,20.5
3,Cc1ccc(-n2nc(C)c3c2OC(N)=C(C#N)C3c2ccncc2)cc1 (stereo not shown),7.07
4,Cc1ccc(CN2C(=O)C(CC(C)C)Nc3ncnc(N4CCN(c5ccccn5)CC4)c32)cc1.O=C(O)C(F)(F)F (stereo not shown),-43.3
5,CCN(CCn1cccn1)Cc1cn[nH]c1-c1ccc(-c2ccccc2)cc1,9.21
6,CCOC(=O)c1ccc(NC(=O)N2CCN(c3ccccc3OC)CC2)cc1,11.4
7,COc1ccc(OCC(O)Cn2c(=N)n(CCN3CCCCC3)c3ccccc32)cc1.Cl (stereo not shown),-68.1
8,COc1ccc(-c2[nH]ncc2CN(C)Cc2cnccn2)c(OC)c1,14
9,Cc1sc2ncnc(N3CCN(S(=O)(=O)c4ccc(F)cc4)CC3)c2c1C,-50.9
10,CCOC(=O)CNC(=O)CSc1nnc(Cn2cnc3ccccc32)n1C,-0.389
11,COc1cc(-c2nn3c(COc4ccccc4)nnc3s2)cc(OC)c1OC,14.8
12,COc1ccc(S(=O)(=O)N2CCN(c3ccccn3)CC2)cc1OC,-12
13,Cc1ccc(-c2[nH]ncc2CNCCc2cnn(-c3ccccc3)c2)cc1C,-66.4
14,CN(CC(=O)Nc1c(Cl)cccc1Cl)C(=O)Cc1cccs1,2.98
15,CC1(C)CC(=O)C2=C(C1)N(CCN1CCOCC1)C1=C(C(=O)CC(C)(C)C1)C2c1cccc(Cl)c1,-54
16,c1ccc(CCN2CCC(N3CCN(c4ccccc4)CC3)CC2)cc1,-66.4
17,Cn1c(-c2cccc([N+](=O)[O-])c2)cnc1NCc1cccc(F)c1.O=C(O)C(=O)O,-54.1
18,Cc1cc(C)cc(N(CC(=O)N2CCC(C)CC2)S(C)(=O)=O)c1,-38.6
19,COc1cc(C(=S)N2CCCC2)ccc1OCC(N)=O,17.8
20,Cn1nnc2c[n+](CC(=O)c3ccc(Cl)cc3)cc(Br)c21.[Br-],-24.7
21,COCCNC(=O)c1ccc(N2CC3CC(C2)c2cccc(=O)n2C3)c([N+](=O)[O-])c1 (stereo not shown),21.4
22,Cc1cccc(NC(=O)CSc2nnc(Cn3cnc4ccccc43)o2)c1,-9.07

row,Compound,"hERG current change (%, negative = inhibition) at 10uM [%]"
1,CCN(C(=O)CSc1nc2ccccc2c(=O)n1CCOC)C1CCS(=O)(=O)C1 (stereo not shown),-61.2
2,CN(C)Cc1nc2ccccc2c(=O)n1CC(=O)Nc1cccc(S(=O)(=O)N2CCOCC2)c1,-14.4
3,CN1CCN(CCCNC(=O)CCC(=O)N2CCOc3ccccc32)CC1,5.46
4,CC1CN(C(=O)COC(=O)c2ccc(O)cc2)CC(C)O1 (stereo not shown),17.4
5,CC1C/C(=C/c2cccn2C)C(=O)/C(=C/c2cccn2C)C1 (stereo not shown),9.5
6,COc1ccc(CCn2c(=N)c(C(=O)NC3CCCC3)cc3c(=O)n4ccccc4nc32)cc1,-81.9
7,CCN(CC)S(=O)(=O)c1ccc(C(=O)NC(C)(C)C)cc1,19.1
8,Cc1ccc(OC(=O)CCS(=O)(=O)c2ccc(C)cc2)cc1,-24.4
9,CS(=O)(=O)Nc1cccc(C2=NN(C(=O)c3ccccc3)C(c3cccs3)C2)c1 (stereo not shown),-14
10,COc1cccc(C(=O)C2CCCN(Cc3cccn3-c3ccccn3)C2)c1 (stereo not shown),-76.5
11,O=C(NCCCc1ccccc1)C(=O)NCC1OCCN1S(=O)(=O)c1cc(F)ccc1F (stereo not shown),-15
12,CCCCCCN1C=CC=C/C1=C\C=C(C#N)C#N,-71.1
13,Cc1ccc(S(=O)(=O)NCCC(=O)NCC(c2ccc(F)cc2)N2CCOCC2)cc1 (stereo not shown),-5.84
14,COc1ccc(-c2cc(C(F)(F)F)c(C#N)c(SCC(=O)Nc3nc(C)co3)n2)cc1,1.46
15,Cc1noc(C(C)C)c1C(=O)Nc1ccc(-c2nnc3n2CCCCC3)cc1,-4.21
16,Cc1nnc2ccc(-c3ccc(NC(=O)c4ccc(Cl)nc4)cc3)nn12,-15
17,CC/C(=N\O)C(C)(C)/[N+]([O-])=C/c1ccc(Br)cc1,5.28
18,O=C(NCCN1CCN(c2ccccc2)CC1)Nc1cccc(Cl)c1,-55.7
19,CCCCOc1ccc(CSc2nnc(C)n2N)cc1[N+](=O)[O-],-31.5
20,CCc1ccc(CN(C)C(=O)c2cc(S(=O)(=O)N3CCN(CC)CC3)ccc2Cl)cc1,-25.3
21,Cc1ccc(/C(N)=N/OC(=O)C(C)c2ccc([N+](=O)[O-])cc2)cc1 (stereo not shown),-4.62
22,O=C(c1cc(-c2ccc(O)cc2)on1)N1CCN(c2ccc(F)cc2)CC1,-23.6

row,Compound,"hERG current change (%, negative = inhibition) at 10uM [%]"
1,CC(C)(C)NCC(O)COc1c(F)cc(Br)cc1F.Cl (stereo not shown),-7.38
2,COC1CCCN(C(=O)c2ccc(OC3CCN(CCc4ccccc4)CC3)cc2)C1 (stereo not shown),-11.6
3,O=C(NCCN1CCOCC1)/C(=C/c1ccccc1)NC(=O)c1ccccc1,-16.4
4,CC1CCCN(c2nc3c(c(=O)n(C)c(=O)n3C)n2Cc2ccccc2)C1 (stereo not shown),-40.9
5,CCC(Sc1ccc2nnc(-c3cccnc3)n2n1)C(=O)OC (stereo not shown),-47
6,CCSc1sccc1C1C(C#N)=C(N)N(c2cccnc2)C2=C1C(=O)CCC2 (stereo not shown),-31.5
7,O=C(/C=C/c1ccccc1)N1CCCN(C(=O)/C=C/c2ccccc2)CC1,-68.5
8,COc1ccc2nc(NC(=O)[C@@H]3CCCN3C(=O)c3cccs3)sc2c1,-56.4
9,CC1CCc2sc(C(=O)N3CCC(C(N)=O)CC3)cc2C1 (stereo not shown),5.36
10,CCn1c(Sc2ccc([N+](=O)[O-])cn2)nnc1-c1ccco1,-66.5
11,O=C(Cn1cccc1C(=O)c1ccccc1)NCCCc1ccccc1,-8.33
12,O=C(Nc1ncnc2sc3c(c12)CCCC3)c1ccncc1,-14.2
13,O=C1NC(Cc2c[nH]c3ccccc23)C(=O)N1CCOc1ccccc1 (stereo not shown),-22.7
14,Cc1ccnc(SCc2cc(=O)c(OC(=O)c3ccco3)co2)n1,4.97
15,CCCN(CCO)C1CCN(CCc2ccccc2)CC1,7.14
16,COc1ccccc1NC(=S)N1CCC(C(=O)c2ccc(F)cc2)CC1,-22.7
17,CCOC(=O)CNC(c1ccccc1)c1cc(Br)ccc1NC(=O)CCN1CCOCC1 (stereo not shown),-68
18,COc1ccc(NC(=S)N2CCN(C(=O)c3ccco3)CC2)cc1,-6.29
19,CCN(CC(=O)Nc1c(F)cccc1F)C(=O)c1cc([N+](=O)[O-])ccc1N1CCCCC1,-10.6
20,COc1cccc(C(=O)N2CCN(CCCc3ccccc3)CC2)c1OC.O=C(O)C(=O)O,-46.7
21,Cc1ccc(S(=O)(=O)C2(C(=O)Nc3cccc(F)c3)CC2)cc1,0.141
22,c1ccc(C2CCCN(Cc3nc(CC4CC4)no3)CC2)cc1 (stereo not shown),2.97

row,Compound,"hERG current change (%, negative = inhibition) at 10uM [%]"
1,COc1ccc(CCNC(=O)[C@@H](NC(=O)N2CCn3c2nc2ccccc23)C(C)C)cc1OC,-14.3
2,Cc1c(NC(=O)/C(C#N)=C/c2ccc(-c3cccc(Cl)c3)o2)c(=O)n(-c2ccccc2)n1C,-24.5
3,Cc1cccc(NC(=O)CC2C(=O)NCCN2C(=S)Nc2ccccc2)c1 (stereo not shown),1.17
4,O=C(NCc1ccco1)c1cccc(Nc2nc3ccc(Br)cc3[nH]2)c1,-11.2
5,O=C(O)C1=C[C@@H](C2CC2)C[C@@H](OCc2ccc(CO)cc2)O1,21.4
6,O=C(NC1CCSc2ccccc21)c1ccc([N+](=O)[O-])cc1 (stereo not shown),-40.3
7,COc1ccccc1N1CCN(C(=O)C2CC2)CC1,20
8,COc1ccc(CC(=O)Nc2c3c(nn2-c2cccc(C)c2C)CS(=O)(=O)C3)cc1,-24.5
9,O=C(NCc1ccccc1)c1onc(CSc2ccccc2)c1C(=O)NCC1CC1,-33.4
10,Cc1cc(C)c(C(=O)C(C)OC(=O)Cn2cnc3c2c(=O)n(C)c(=O)n3C)cc1C (stereo not shown),-17.6
11,Cc1nc2ccccc2c(=O)n1-c1ccccc1[N+](=O)[O-],17.2
12,O=C(Nc1cccc(NC(=O)c2ccccc2Cl)c1)c1cccs1,2.54
13,CC(=O)Nc1cc(C(=O)N2CCc3ccccc3C2)ccc1Sc1ccc(F)cc1,-55.4
14,COC(CNC(=O)[C@H](CSCc1ccccc1)N1Cc2ccccc2C1=O)OC,-3.49
15,CC1CCN(CC(=O)Nc2ccccc2-c2ccccc2)CC1,-25.1
16,CC(=O)Nc1ccc(NC(=O)CSc2nnc3ccc(-c4cccnc4)nn23)cc1,19.8
17,CN1CCN(c2ccc([N+](=O)[O-])c(Sc3nncn3C)c2)CC1,-9.71
18,CCC(C)[C@H](NC(=O)Nc1ccc(S(N)(=O)=O)cc1)C(=O)OC (stereo partly shown),13.1
19,COC(=O)C1C(O)=C(C=Nc2cccc3ccccc23)C(=O)CC1(C)C (stereo not shown),-2.34
